Rows were chosen to be rich in hits. Some 7.5% of all compounds tested hit in one or more screens of this group.
HCV inh: blocks hepatitis C virus; Huh7.5.1 HCVcc-Cre infection, luciferase reporter, 44 h; Potency, µM (top dose mostly 41.8 µM), for inactives: at the highest dose activity change, negative = inhibition, most hits filed as inhibitors; hit rate 3.4% among 340,000; further: potency means the concentration at half of the fitted maximal effect
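Luciferase read-out (15 sec integration) after a 15 min room-temperature substrate step quantifies HCVcc-Cre infection. Cells, 1,000 per well, had compound added 4 h post-plating, then virus at ~0.5 moi, and were cultured 44 h.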
FMDV inh: foot and mouth disease virus antiviral activity; FMDV antiviral cell-based qHTS; Potency, µM (top dose mostly 57.9 µM), without a hit: top-dose activity change, negative = inhibition, actives largely listed as inhibitors; hit rate 1.2% among 410,000; calls by dose curve; tested in HEK293T cells; further: read-out not given here; potency means the concentration at half of the fitted maximal effect; nearly all actives have a fitted effect of over 45% in size
VACV Venus inh: inhibitors of vaccinia virus (Venus reporter); Vaccinia virus Venus reporter expression, fluorescence; Potency, µM (titrated, usually from 36.5 µM), for the others: at the top dose activity change, negative = inhibition, most hits filed as inhibitors; hit rate 0.46% among 330,000; AID 720580; calls by dose curve; tested in A549 cells; further: potency means the concentration at half of the fitted maximal effect; nearly all actives have a fitted effect of over 30% in size
HCMV inh: blocks human cytomegalovirus replication; activity change, negative = inhibition, % at 57.5 µM; HFF cells, HCMV-luciferase reporter, 72 h; stronger effect = lower value; hit rate 4.5% among 410,000; in the data active means activity change below about -60%; inconclusive means no clear call, values can overlap the other calls; inactive means above about -39%
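Inhibition of viral replication was scored as loss of reporter luminescence in HFFs infected with HCMV-luciferase (MOI 1 PFU/cell) for 72 h; compounds tested at 2 doses, normalized to buffer and Salinomycin controls.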
Giardia FBPA inh: Giardia lamblia aldolase inhibition; Potency, µM (doses to about 59.6 µM), inactives show at the top dose activity, negative = inhibition, hits mostly inhibitors; purified Giardia FBPA; hit rate 0.71% among 290,000; further: potency means the concentration at half of the fitted maximal effect; nearly all actives have a fitted effect of over 55% in size
Target sequence (A8B2U2 whole entry, looked up): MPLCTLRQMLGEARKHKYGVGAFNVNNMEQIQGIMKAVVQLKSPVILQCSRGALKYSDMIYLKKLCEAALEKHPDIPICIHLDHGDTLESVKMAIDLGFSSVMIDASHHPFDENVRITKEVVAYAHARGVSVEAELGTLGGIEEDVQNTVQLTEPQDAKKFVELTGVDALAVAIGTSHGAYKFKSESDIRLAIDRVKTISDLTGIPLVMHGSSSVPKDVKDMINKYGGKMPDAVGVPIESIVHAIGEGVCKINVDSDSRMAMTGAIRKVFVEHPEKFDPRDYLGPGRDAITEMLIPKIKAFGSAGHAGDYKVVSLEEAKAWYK
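40 nM FBPA preincubated 10 min at RT with compound (up to 57.5 uM final), then substrate plus GAPDH/TPI/NAD/arsenate coupling and diaphorase/resazurin added. Fluorescence read after 20 min at RT, 525/598 nm.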
Vaccinia mCherry: vaccinia inhibition (mCherry reporter) | Vaccinia virus mCherry reporter infection, fluorescence | hit rate 0.63% among 310,000 | Potency, µM (titrated, usually from 36.5 µM), inactives show at the highest dose activity change, negative = inhibition, actives largely listed as inhibitors; calls by dose curve; tested in A549 cells; further: potency means the concentration at half of the fitted maximal effect; nearly all actives have a fitted effect of over 35% in size
The depositor's hits bear a star; i = inactive; ? = inconclusive; · = not tested or not shown; + = active, no number; [ ] = another dose, or the depositor's remark. Unless noted, the call rests on the fitted dose curve; in most records, active means well fitted curve in the direction sought with a large enough effect; inconclusive means small, poorly fitted or top-dose-only effect, or another doubt; inactive means no such curve, though single readings can be large; an effect the other way counts as inactive or inconclusive. On the % scale 0 is the no-effect control and ±100 the full control effect.

SMILES | HCV inh | FMDV inh | VACV Venus inh | HCMV inh | Giardia FBPA inh | Vaccinia mCherry
N#Cc1c2ccc([N+](=O)[O-])cc2[n+]([O-])n1-c1ccccc1 | 1.6µM* | · | · | + | · | ·
COc1ccc(C)cc1NC(=O)C1CCCN(S(=O)(=O)c2cnc[nH]2)C1 (centres undefined) | -1% | -15% | -5% | -61* | 0% | 14%
CCCSc1ncc(Cl)c(C(=O)N(Cc2ccc(Cl)cc2)Cc2ccco2)n1 | · | ? | -28% | -66* | · | -22%
Fc1ccccc1N1CCN(c2ncnc3[nH]ncc23)CC1 | 16µM* | ? | 8% | ? | 10% | -12%
COc1cccc(-c2nc(N3CCCC3)c3ccccc3n2)c1O | 5µM* | -11% | -8% | 22 | 4% | -10%
O=C1C=C(c2ccccc2)CC(c2cccs2)C1n1cnc([N+](=O)[O-])c1 (centres undefined) | 18% | -18% | -9% | 31 | -13% | ·
COc1ccc(C(CC(=O)Nc2cc(OC)c(OC)c(OC)c2)N2Cc3ccccc3C2=O)cc1 (centres undefined) | · | 32% | -12% | -6 | · | -14%
CCN(CC)CCn1c(=S)[nH]c2cc(C(=O)N3CC(C)CC(C)C3)ccc2c1=O (centres undefined) | 17% | -1% | -2% | -36 | · | -11%
COc1cc2[nH]c(=O)n(CCCCCC(=O)N3CCN(c4ccc(Cl)cc4)CC3)c(=O)c2cc1OC | · | 18µM* | -30% | -13 | · | ?
Cc1ccccc1-n1nc(CO)c(C(=O)NCC(c2ccccc2)c2ccccc2)n1 | · | 13µM* | -23% | -86* | · | -12%
COCCNC(=O)/C(C#N)=C/c1cccc(NC(=O)c2ccccc2Cl)c1 | 14% | 0% | 2% | 65 | 3% | -1%
COc1ccc(N(CC(=O)Nc2ccc(OC)c(OC)c2)S(=O)(=O)c2ccccc2)cc1Cl | 13µM* | -18% | · | 59 | -8% | ·
Cc1ccc(C2=NN(C(=O)c3cccs3)C(c3ccccc3O)C2)cc1 (centres undefined) | 2% | 13% | 11% | -61* | 6% | -1%
COc1ccc(C(=O)C(Nc2ccccc2)C(=O)Nc2ccc3ccccc3c2)cc1 (centres undefined) | · | · | · | 51 | · | ·
Cc1nc2nc(C)c(NS(=O)(=O)c3ccc(C4CCCCC4)cc3)c(=O)n2[nH]1 | -9% | -15% | -1% | -37 | -10% | -5%
Cc1onc(-c2c(Cl)cccc2Cl)c1C(=O)N1CCOCC1 | -3% | -7% | -26% | -10 | 6% | -26%
CCNC(=O)C1(C)CCN(Cc2ccc(C#N)cc2)C1 (centres undefined) | · | -11% | -7% | ? | · | -12%
O=S(=O)(Nc1cccc(-c2ccc(N3CCCCCC3)nn2)c1)c1ccccc1Cl | 11µM* | 7% | · | -76* | · | ·
CCCn1c2ccccc2c2cnn(CC(=O)Nc3ccc(C)cc3Br)c(=O)c21 | · | 0% | -27% | 23 | · | -19%
COc1cccc(Cn2c(=O)ccc3ccccc32)c1 | -1% | 22% | · | -81* | 6% | ·
CCN(CC)CCOc1cccc(C(C)C)c1 | -11% | -12% | -4% | 37 | -2% | ·
Cc1cc(OCC(=O)Nc2ccncc2)cc(C)c1Cl | 13µM* | 8% | · | -64* | -1% | ·
CCN(CC(=O)Nc1ccccc1OC)C(=O)c1ccc2[nH]c3c(c2c1)CC(C)CC3 (centres undefined) | 10µM* | ? | · | -6 | · | ·
Nn1c(SCC(=O)NCCc2ccc(F)cc2)nnc1C1CCCCC1 | -7% | 5% | · | -10 | · | ·
Cc1ccc(S(=O)(=O)C(C#N)=C2N(C)c3ccccc3N2C)cc1 | 1% | 20% | 4% | -10 | -13% | i
SMILES | HCV inh | FMDV inh | VACV Venus inh | HCMV inh | Giardia FBPA inh | Vaccinia mCherry
Cc1noc(C)c1C(=O)N1CCC[C@@]2(CCN(C(=O)Nc3cccc(C#N)c3)C2)C1 | · | -4% | · | · | 1% | ·
CSCC[C@H](NC(=O)[C@H](Cc1ccccc1)NC(=O)CNC(=O)CNC(=O)[C@@H](N)Cc1ccc(O)cc1)C(=O)O | · | -16%[6.7 µM] | -5%[3.33 µM] | · | · | -15%[3.33 µM]
Cc1nn(Cc2ccccc2)c(C)c1C(=O)NC1CCCc2ccccc21 (centres undefined) | -1% | -23% | -15% | -14 | 4% | -7%
Cc1[nH]c2ccccc2c1/C=C/c1c(C)[nH]c2ccccc12 | · | · | -21% | · | · | -14%
CC1CCN(S(=O)(=O)c2ccc3c(c2)N(CC(=O)NCCCN2CC(C)CC(C)C2)C(=O)CS3)CC1 (centres undefined) | -11% | -14% | · | 0 | · | ·
CC1=C(N2CC2)C(=O)C(CO)=C(N2CC2)C1=O | ? | 0% | 0.35µM* | -97* | · | 0.35µM*
Cc1cccn2c(=O)cc(COc3ccc(NC(=O)COc4ccc(F)cc4)cc3)nc12 | · | -20% | -17% | -6 | · | -19%
CCOc1ccc(NC(=O)N(Cc2cn(CC)c3ccccc23)C2CCCCCC2)cc1 | · | 38% | -24% | -87* | · | ?
COc1ccc(OC(F)(F)F)cc1CC1(C)C(=O)Nc2ccc(-c3ccsc3)cc21 (centres undefined) | · | 0% | -8% | -82* | · | -12%
CCOC(=O)C(CC)N1CCN(Cc2ccc(F)cc2)C(=O)C1=O (centres undefined) | · | -25% | 2% | 5 | · | -3%
O=C(NC1CCCCC1)c1ccc(S(=O)(=O)NCc2cccnc2)cc1 | -22% | -16% | -17% | -61* | -1% | -19%
O=S(=O)(c1ccc(-c2csc(=Nc3ccc(OC(F)(F)Cl)cc3)n2CCCO)cc1)N1CCCC1 | · | ? | ? | -100* | · | ?
CC1CC(C)(C)NC(=S)N1CC(=O)N1CCN(Cc2ccc3c(c2)OCO3)CC1 (centres undefined) | 3% | -21% | -3% | -40 | 3% | 4%
COC(=O)/C=C1/N/C(=N\c2nc(C)cc(C)n2)N(c2cccc(C)c2)C1=O | 5% | 28µM* | -11% | ? | ? | -19%
Cc1cccc(Nc2nc(N)c([N+](=O)[O-])c(N3CC(C)OC(C)C3)n2)c1 (centres undefined) | 10µM* | 3.2µM* | · | 10 | 1% | ·
COc1ccc(C(CCNC(C)c2ccccc2)c2ccc(F)cc2)cc1 (centres undefined) | ? | 31% | ? | ? | 0% | 11µM*
Cc1cc(C)c(Cn2c3ccccc3c3cnn(CC(=O)NCc4ccc(Cl)cc4)c(=O)c32)c(C)c1 | · | 5% | ? | 17 | · | ?
O=C(Cc1n[nH]c(=O)c2ccccc12)OCC(=O)c1ccccc1Cl | 24% | -7% | -5% | 21 | · | -5%
Cc1ccccc1C(=O)Nc1ccc2c(c1)CCCN2C(=O)c1cccs1 | ? | -30% | 15% | + | · | -18%
Cc1ccc(NC(=S)NCc2ccc3c(c2)OCO3)cc1C | 8% | 44% | -12% | 11 | -3% | -17%
CN(C)c1ccc(C=Nc2ccccc2)cc1 | 2% | · | -5% | 4 | -1% | ?
CCOc1ccc(OCC)c(NC(=O)CN2CCN(CC)CC2)c1 | -4% | -3% | 6% | 47 | -3% | ·
Cc1cc(C)n2nc(-c3cccc(Br)c3)cc2n1 | ? | 24% | -11% | 111 | -3% | -9%
Cc1cc(-n2c(C)nc3ccccc3c2=O)ccc1NC(=O)c1cccc([N+](=O)[O-])c1 | · | -25% | 0% | -16 | · | -14%
